# Results: PubChem BioAssay
# Legend:
# [1] = system: Human papillomavirus type 1a protein E7 (residues 44-93); assay: HPV1a E7 fragment binders on microarrays, primary screen, biochemical, small-molecule microarray, residues 44-93, 635 nm fluorescence (AID 1108); conditions: small-molecule microarray binding, fluorescence 635 nm; higher = more signal;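 further: E7 fragment applied at 1 µg/mL in TBST for 1 h at 4 C; score combines spot fluorescence with its signal to noise ratio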
# [2] = modulators of HCV replicon luciferase signal, primary screen, HCV replication inhibitor project, Huh7 cells, luciferase reporter (AID 1109); conditions: 48 h, higher = more signal;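 further: huh7 hepatoma cells harbouring a luciferase neomycin HCV replicon reporter; luciferase luminescence as measure of HCV replicon replication; test concentration not given here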
# [3] = target: Left-right determination factor 2 (Homo sapiens) (UniProt O00292); assay: LEFTY2 binders on small-molecule microarrays, primary screen, biochemical, small-molecule microarray, 635 nm fluorescence scan (AID 1110); conditions: LEFTY2 binding, higher = more signal
# Left-right determination factor 2 (Homo sapiens), sequence (O00292 whole entry, looked up): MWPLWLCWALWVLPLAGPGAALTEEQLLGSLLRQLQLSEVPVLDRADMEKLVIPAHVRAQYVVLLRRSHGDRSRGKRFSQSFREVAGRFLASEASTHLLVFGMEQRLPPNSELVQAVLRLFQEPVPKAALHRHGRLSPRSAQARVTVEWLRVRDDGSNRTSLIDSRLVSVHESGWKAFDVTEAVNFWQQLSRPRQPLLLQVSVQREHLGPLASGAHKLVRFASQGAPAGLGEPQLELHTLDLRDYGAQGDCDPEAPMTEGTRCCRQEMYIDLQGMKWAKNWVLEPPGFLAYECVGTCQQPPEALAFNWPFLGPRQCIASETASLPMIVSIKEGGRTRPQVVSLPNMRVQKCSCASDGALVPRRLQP
# [4] = target: Calmodulin-1 (Homo sapiens) (UniProt P0DP23); assay: CALM1 binders on microarrays, EGTA buffer, profiling panel, biochemical, small-molecule microarray, Cy5-labelled CALM1 (AID 1111); conditions: Cy5-CALM1 binding fluorescence, higher = more signal;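 further: labelled calmodulin applied in Tris saline Tween buffer holding calcium plus EGTA and DTT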
# [5] = target: Calmodulin-1 (Homo sapiens) (UniProt P0DP23); assay: calcium-bound CALM1 binders on microarrays, profiling panel, artefact control for SMM control-protein annotation, biochemical, small-molecule microarray, Cy5-labelled CALM1, plus calcium (AID 1112); conditions: Cy5-CALM1 binding fluorescence, higher = more signal;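 further: score merges spot fluorescence with signal to noise from triplicate slides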
# [6] = small-molecule microarray binders of probe aWnt5a, primary screen, biochemical, biotinylated probe, 635/667 nm fluorescence (AID 1113); conditions: higher = more signal;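 further: score merges 667 nm fluorescence intensity with signal-to-noise per printed feature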
# [7] = small-molecule microarray binders of probe aShh, primary screen, biochemical, biotinylated probe, 635/667 nm fluorescence (AID 1114); conditions: higher = more signal;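 further: probe is biotin-labelled aShh protein from a stem cell growth factor screen; measures binding of labelled protein to compounds printed on the slide; score merges feature fluorescence at 667 nm with signal-to-noise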
# [8] = small-molecule microarray binders of probe aNog, primary screen, biochemical, biotinylated probe, 635/667 nm fluorescence (AID 1115); conditions: higher = more signal;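 further: probe is biotinylated aNog protein used at 0.15 µg/mL for 1 h at 4 C; z-score combines 667 nm fluorescence of each spot with its signal to noise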
# [9] = target: Torsin-1A-interacting protein 1 (Homo sapiens) (UniProt Q5JTV8); assay: LAP1 binders from COS7 cell lysate, primary screen, small-molecule microarray, 635/667 nm fluorescence (AID 1116); conditions: COS7-hLAP1 lysate binding, 635 nm fluorescence, higher = more signal
# Torsin-1A-interacting protein 1 (Homo sapiens), sequence (Q5JTV8 whole entry, looked up): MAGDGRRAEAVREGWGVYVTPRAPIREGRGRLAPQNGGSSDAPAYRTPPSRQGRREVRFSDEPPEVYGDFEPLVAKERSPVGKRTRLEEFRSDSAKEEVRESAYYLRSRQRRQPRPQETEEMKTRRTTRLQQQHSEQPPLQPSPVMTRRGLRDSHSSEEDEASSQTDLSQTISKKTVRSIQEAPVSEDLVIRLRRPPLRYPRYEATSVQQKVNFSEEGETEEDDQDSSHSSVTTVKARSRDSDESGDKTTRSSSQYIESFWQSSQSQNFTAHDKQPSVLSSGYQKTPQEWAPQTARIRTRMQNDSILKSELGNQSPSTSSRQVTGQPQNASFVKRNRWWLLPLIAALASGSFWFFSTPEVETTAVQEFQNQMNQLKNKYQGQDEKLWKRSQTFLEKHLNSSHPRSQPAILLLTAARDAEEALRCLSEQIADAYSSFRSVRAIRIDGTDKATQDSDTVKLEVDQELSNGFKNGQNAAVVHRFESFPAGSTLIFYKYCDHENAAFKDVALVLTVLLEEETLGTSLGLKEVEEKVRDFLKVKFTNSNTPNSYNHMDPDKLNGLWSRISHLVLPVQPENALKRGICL
# [10] = target: Alpha-bungarotoxin (Bungarus multicinctus) (UniProt P60615); assay: alpha-bungarotoxin binders on microarray, profiling panel, artefact control for SMM control protein annotation, biochemical, small-molecule microarray, Alexa647 label, 635/667 nm fluorescence (AID 1117); conditions: alpha-BTX-A647 binding fluorescence, higher = more signal
# Alpha-bungarotoxin (Bungarus multicinctus), sequence (P60615 whole entry, looked up): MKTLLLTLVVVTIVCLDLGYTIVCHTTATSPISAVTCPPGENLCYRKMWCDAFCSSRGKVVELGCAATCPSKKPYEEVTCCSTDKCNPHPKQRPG
SMILES,composite z-score [1],z-score [2],composite z-score [3],composite z-score [4],composite z-score [5],composite z-score [6],composite z-score [7],composite z-score [8],composite z-score [9],composite z-score [10]
COc1ccc(C(O)C2C=CC3C(=O)N(Cc4ccccc4)C(=O)C3N2n2cnnc2)c2ccccc12 (stereo not given),1.52,-0.6,-1.55,0.0664,-0.269,-0.12,-0.195,0.657,1.2,-0.438
C=C(CCCC)C(=O)CC[C@@H](OC(=O)c1ccccc1-c1ccccc1C(=O)O)c1cccc(OCCO)c1,0.834,-4.38,0.373,-0.826,-0.973,-0.148,-0.0709,0.468,2.19,-0.14
CC(C)(C)OC(=O)CC[C@]1(C(=O)N2CCOCC2)N=C(c2ccc(OCCCO)cc2)O[C@H]1c1ccccc1,0.79,-0.304,-0.356,0.0137,-0.031,-0.0459,-0.27,-0.375,1.07,0.109
C#CCNC(=O)[C@H](Cc1ccccc1)NC(=O)[C@@H](N=[N+]=[N-])C(C)C,0.902,0.965,0.69,0.222,-0.217,-0.117,-0.262,0.221,0.455,0.96
COc1ccc(NC(=O)O[C@H]2[C@H](OC(=O)Nc3ccc4c(c3)OCO4)[C@@H](OC(=O)Nc3ccc4c(c3)OCO4)[C@@H](OC)O[C@@H]2CO)cc1,1.38,-0.802,0.0093,1.88,-0.56,-0.0478,0.365,0.966,1.29,0.663
COCCOC(=O)N1C(=O)[C@@]2(c3cc(C#Cc4ccc(OC)cc4)ccc31)[C@H](C(=O)N1CCN(c3ncccn3)CC1)[C@H]1C(=O)O[C@H](c3ccccc3)[C@H](c3ccccc3)N1[C@@H]2c1ccccc1OCCO,1.23,-0.509,0.0641,0.551,0.858,-0.131,-0.0011,0.187,0.931,1
COC(=O)c1c(CC[C@@H](CO)NC(=O)N[C@H](Cn2cc(-c3ccccc3C)nn2)C(C)C)oc(C(C)=O)c1C(=O)OC,-0.794,-0.515,-0.645,-0.0696,-0.637,-0.169,-0.0553,0.0099,0.441,0.879
C[C@]1(C(=O)NC2CC2)c2ccccc2C(=O)N(Cc2ccc(OC(F)(F)F)cc2)[C@H]1c1ccc(CO)cc1,-0.633,-0.144,-1.07,-0.42,0.479,-0.0792,-0.0243,0.625,0.297,0.585
C=C(/C(=C/C[C@@H](OC(=O)c1ccncc1)c1ccccc1OCCO)c1cc(C(=O)OC)ccc1OC)C(C)C,1.36,-2,0.788,0.455,-0.366,-0.012,0.3,-0.025,0.568,0.255
COc1c(C)cc(-c2cc3c(c(-c4ccccc4)n2)[Si](C(C)C)(C(C)C)OC3)cc1C,-0.689,-0.268,-0.0473,-0.319,-0.119,-0.184,-0.153,-0.122,-0.16,0.857
COC(=O)C(CC#Cc1ccc2c(c1)[C@]1(C(=O)N2)[C@H](C(=O)O)[C@H]2C(=O)O[C@H](c3ccccc3)[C@H](c3ccccc3)N2[C@@H]1c1ccccc1OCCO)C(=O)OC,0.851,-2.04,0.445,1.62,0.369,-0.001,0.108,0.767,1.1,1.79
CC(C)CN1C(=O)[C@@]2(c3ccc([N+](=O)[O-])cc3)CC(=O)N(CC34CC5CC(CC(C5)C3)C4)[C@@H]2c2ccc(CO)cc21,-0.746,-1.07,-1.36,0.657,0.0047,-0.152,0.151,0.884,-1.09,0.578
CCN(CC)c1ccc(N2CC=CC34O[C@@H]5/C=C\CCC(C)OC(=O)C5[C@H]3C(=O)N(CCO)[C@@H]4C2=O)cc1 (stereo not given in full),1.14,-1.35,-1.05,-0.653,-0.897,-0.148,0.147,-0.0503,2.67,-0.699
CC(C)(C)OC(=O)CC[C@]1(C(=O)O)N=C(c2ccc(OCCCO)cc2)O[C@H]1c1ccccc1CN=[N+]=[N-],-0.391,0.0879,-0.688,0.32,0.81,-0.136,0.0668,0.718,0.69,-0.489
CN1C(=O)C2C=CC(C(O)Cc3ccccc3)N(N(c3ccccc3)c3ccccc3)C2C1=O (stereo not given),0.501,-0.251,-0.268,-0.0282,0.372,0.0438,0.0469,1.14,0.368,0.678
C=CCOC(=O)[C@@H]1[C@H]2C(=O)O[C@H](c3ccccc3)[C@H](c3ccccc3)N2[C@H](c2ccc(OCCOC(=O)[C@H]3C[C@H]4C(=O)N[C@@H](CCCCNC(C)=O)C(=O)N4[C@H]3c3cccc(OCCO)c3)cc2)[C@@]12C(=O)Nc1ccc(I)cc12,0.721,-1.03,0.642,0.277,-0.759,-0.096,0.0725,-0.0317,0.97,1.54
CN1C2C=C(CCCO)C(C3C(=O)N(C(N)=O)C(=O)C32)C1c1cccs1 (stereo not given),0.261,-0.364,0.362,-0.555,-0.328,0.535,-0.138,-0.0987,0.377,0.378
C[n+]1ccc(CCCO)cc1,-0.225,-0.125,0.0525,-0.628,0.371,-0.0462,0.475,-0.253,1.26,-0.739
CN1C(=O)[C@@]2(CCS(=O)(=O)c3ccccc3)N=C(c3ccc(OCCCO)cc3)O[C@H]2c2ccccc21,1.48,-1.55,-0.0486,2.46,-0.865,-0.176,-0.367,-0.321,1.72,1.32
C=CCNC(=O)[C@@H]1[C@H]2C(=O)O[C@H](c3ccccc3)[C@H](c3ccccc3)N2[C@H](c2ccccc2OCCO)[C@@]12C(=O)N(C(=O)OCCOC)c1ccc(C#CC3=CCCCC3)cc12,0.829,-2.12,0.167,0.743,-0.0835,-0.124,-0.0553,0.394,1.15,1.59
COC(=O)[C@@]1(Cc2ccccc2)[C@H]2c3cc(C(=O)N4CCCC4)n(Cc4cc(F)cc5c4OCOC5)c3C[C@H]2CN1C(=O)c1ccccc1,0.0951,-0.592,-0.655,1.08,0.641,0.14,0.688,1.93,1.74,0.468
C[C@]1(C(=O)O)c2ccccc2C(=O)N(Cc2ccccc2)[C@H]1c1ccc(CO)cc1,-0.633,-0.413,-2.19,0.139,1.2,-0.204,-0.291,0.562,-0.0514,-1.04
C=CCN1Cc2ccccc2C[C@@]2(N=C(c3ccc(OCCCO)cc3)O[C@H]2c2ccccc2)C1=O,1.46,-3.08,0.473,2.97,-0.398,0.0873,0.19,-0.179,1.2,1.15
CCCNC(=O)[C@@]1(c2ccc([N+](=O)[O-])cc2)CC(=O)N(C2CCCCC2)[C@@H]1c1ccc(CO)cc1I,0.198,-2.64,-0.101,0.647,0.587,0.108,0.166,1.44,1.33,1.6
C[C@@H](OCc1ccccc1)C1NC(=O)[C@@]23C(=O)N[C@@H](Cc4ccccc4)C2[C@H](C)[C@@]2(C)O[C@H]2C3/C=C/C/C=C\CNC(=O)CNC1=O (stereo not given in full),-0.816,-0.712,0.367,-1.15,-1.02,-0.199,-0.179,-0.323,-0.143,-1.56
CCOC(=O)C[C@H]1[C@H](OC(=O)c2ccccc2-c2ccccc2)[C@@H](NC(=O)CC(C)C)c2cc(OCCCO)ccc2N1C(=O)c1ccc2ccccc2n1,0.046,-0.578,0.186,0.844,-0.456,-0.124,-0.0769,-0.134,0.171,0.719
COc1cc(CO)cc(I)c1O[C@H]1C=C(C(=O)NCCO)C[C@@H](N(Cc2ccc(F)cc2)C(=O)C2CCCO2)[C@@H]1O (stereo not given in full),-0.284,0.561,0.407,-0.0131,-0.402,-0.124,-0.338,-0.0312,-0.0829,0.988
